# Where “and” joins values, the source holds several entries; their conditions need not be identical. Identical values can stand only once. In all, about 5,500 compounds went through this assay and about 2,000 (36%) were called active. Not shown: some 18% with an inconclusive outcome. The list shows a part of the results. Unmarked numbers belong to inactive results. No stated cut-off is given here; in the data, active means normalized growth mostly below about 0.91 (no sharp cut-off); inconclusive means no clear call, values can overlap the other calls; inactive means mostly above about 0.92.
# Assay: chemical genetic growth profiling, strain panel (AID 1159580);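 further: tested at 20 µM; growth read once vehicle control cultures reached saturation at 30 °C; 1 = growth at the plate median or of vehicle wells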
# Conditions: S. cerevisiae deletion strains, growth OD
compound,measurement,setting,value
ClC1=C(Cl)C2(Cl)C3C(Cl)C=CC3C1(Cl)C2(Cl)Cl (configuration not stated),normalized growth,"locus YAL013W, strain DEP1, stronger effect = lower value",0.999
same,normalized growth,"locus YAL021C, strain ccr4, stronger effect = lower value",0.99
same,normalized growth,"locus YAL026C, strain drs2, stronger effect = lower value",0.999
same,normalized growth,"locus YAL030W, strain snc1, stronger effect = lower value",1.01
same,normalized growth,"locus YBL061C, strain skt5, stronger effect = lower value",1.01
same,normalized growth,"locus YBR009C, strain hhf1, stronger effect = lower value",0.983
same,normalized growth,"locus YBR021W, strain FUR4, stronger effect = lower value",0.987
same,normalized growth,"locus YBR023C, strain chs3, stronger effect = lower value",0.998
same,normalized growth,"locus YBR171W, strain sec66, stronger effect = lower value",0.994
same,normalized growth,"locus YBR229C, strain ROT2, stronger effect = lower value",0.991
same,normalized growth,"locus YBR231C, strain swc5, stronger effect = lower value",0.999
same,normalized growth,"locus YBR279W, strain paf1, stronger effect = lower value",1
same,normalized growth,"locus YCL011C, strain gbp2, stronger effect = lower value",0.996
same,normalized growth,"locus YCL016C, strain dcc1, stronger effect = lower value",0.998
same,normalized growth,"locus YCL029C, strain bik1, stronger effect = lower value",0.965
same,normalized growth,"locus YCL061C, strain MRC1, stronger effect = lower value",0.996
same,normalized growth,"locus YCL069W, strain vba3, stronger effect = lower value",1.01
same,normalized growth,"locus YCR088W, strain abp1, stronger effect = lower value",0.998
same,normalized growth,"locus YDL005C, strain med2, stronger effect = lower value",1.01
same,normalized growth,"locus YDL035C, strain GPR1, stronger effect = lower value",0.962
same,normalized growth,"locus YDL040C, strain nat1, stronger effect = lower value",1.01
same,normalized growth,"locus YDL074C, strain BRE1, stronger effect = lower value",1
same,normalized growth,"locus YDL101C, strain DUN1, stronger effect = lower value",0.989
same,normalized growth,"locus YDL134C, strain PPH21, stronger effect = lower value",0.99
same,normalized growth,"locus YDL185W, strain tfp1, stronger effect = lower value",0.983
same,normalized growth,"locus YDL192W, strain arf1, stronger effect = lower value",0.98
same,normalized growth,"locus YDR001C, strain nth1, stronger effect = lower value",1
same,normalized growth,"locus YDR069C, strain doa4, stronger effect = lower value",0.981
same,normalized growth,"locus YDR101C, strain arx1, stronger effect = lower value",0.992
same,normalized growth,"locus YDR137W, strain rgp1, stronger effect = lower value",0.925
same,normalized growth,"locus YDR150W, strain NUM1, stronger effect = lower value",0.995
same,normalized growth,"locus YDR159W, strain sac3, stronger effect = lower value",0.817 (active)
same,normalized growth,"locus YDR162C, strain NBP2, stronger effect = lower value",0.999
same,normalized growth,"locus YDR195W, strain ref2",0.913
same,normalized growth,"locus YDR297W, strain sur2, stronger effect = lower value",1
same,normalized growth,"locus YDR318W, strain mcm21, stronger effect = lower value",0.978
same,normalized growth,"locus YDR334W, strain swr1, stronger effect = lower value",1.02
same,normalized growth,"locus YDR335W, strain msn5, stronger effect = lower value",1.01
same,normalized growth,"locus YDR388W, stronger effect = lower value",0.974
same,normalized growth,"locus YDR392W, strain spt3, stronger effect = lower value",0.975
same,normalized growth,"locus YDR502C, strain sam2, stronger effect = lower value",0.984
same,normalized growth,"locus YEL003W, strain gim4, stronger effect = lower value",0.995
same,normalized growth,"locus YEL037C, strain rad23, stronger effect = lower value",1.01
same,normalized growth,"locus YEL061C, strain CIN8 (second series), stronger effect = lower value",1.01
same,normalized growth,"locus YEL061C, strain CIN8, stronger effect = lower value",1
same,normalized growth,"locus YER015W, strain faa2, stronger effect = lower value",0.992
same,normalized growth,"locus YER016W, strain bim1, stronger effect = lower value",1
same,normalized growth,"locus YER110C, stronger effect = lower value",0.978
same,normalized growth,"locus YER111C, strain swi4, stronger effect = lower value",1
same,normalized growth,"locus YER155C, strain BEM2 (second series), stronger effect = lower value",0.998
same,normalized growth,"locus YER155C, strain BEM2, stronger effect = lower value",1.01
same,normalized growth,"locus YER167W, strain BCK2, stronger effect = lower value",0.98
same,normalized growth,"locus YFR010W, strain ubp6, stronger effect = lower value",0.995
same,normalized growth,"locus YGL078C, strain dbp3, stronger effect = lower value",0.988
same,normalized growth,"locus YGL086W, strain mad1, stronger effect = lower value",0.99
same,normalized growth,"locus YGL167C, strain pmr1, stronger effect = lower value",0.998
same,normalized growth,"locus YGL173C, strain kem1, stronger effect = lower value",0.993
same,normalized growth,"locus YGL227W, strain vid30, stronger effect = lower value",1
same,normalized growth,"locus YGL240W, strain doc1, stronger effect = lower value",0.986
same,normalized growth,"locus YGL248W, strain PDE1, stronger effect = lower value",0.991
same,normalized growth,"locus YGL253W, strain hxk2, stronger effect = lower value",0.999
same,normalized growth,"locus YGR078C, strain PAC10, stronger effect = lower value",0.993
same,normalized growth,"locus YGR135W, strain pre9, stronger effect = lower value",0.982
same,normalized growth,"locus YGR229C, strain SMI1, stronger effect = lower value",0.985
same,normalized growth,"locus YGR252W, strain gcn5, stronger effect = lower value",0.957
same,normalized growth,"locus YHR013C, strain ard1, stronger effect = lower value",0.904
same,normalized growth,"locus YHR027C, strain rpn1, stronger effect = lower value",0.995
same,normalized growth,"locus YHR030C, strain SLT2, stronger effect = lower value",1 and 1.04
same,normalized growth,"locus YHR079C, strain IRE1 (second series), stronger effect = lower value",0.973
same,normalized growth,"locus YHR079C, strain IRE1, stronger effect = lower value",1
same,normalized growth,"locus YHR094C, strain hxt1, stronger effect = lower value",0.988
same,normalized growth,"locus YHR129C, strain ARP1, stronger effect = lower value",0.997
same,normalized growth,"locus YHR142W, strain chs7, stronger effect = lower value",0.996
same,normalized growth,"locus YHR200W, strain rpn10, stronger effect = lower value",0.987
same,normalized growth,"locus YIL066C, strain RNR3, stronger effect = lower value",0.971
same,normalized growth,"locus YIL073C, strain SPO22, stronger effect = lower value",0.922
same,normalized growth,"locus YIL125W, strain kgd1, stronger effect = lower value",1
same,normalized growth,"locus YIR030C, strain dcg1, stronger effect = lower value",0.989
same,normalized growth,"locus YJL092W, strain hpr5, stronger effect = lower value",0.998
same,normalized growth,"locus YJL095W, strain BCK1 (second series), stronger effect = lower value",1
same,normalized growth,"locus YJL095W, strain BCK1, stronger effect = lower value",1.03 and 1.04
same,normalized growth,"locus YJL115W, strain asf1, stronger effect = lower value",0.995
same,normalized growth,"locus YJL129C, strain trk1, stronger effect = lower value",0.854 (active)
same,normalized growth,"locus YJL134W, strain LCB3, stronger effect = lower value",0.984
same,normalized growth,"locus YJL154C, strain vps35, stronger effect = lower value",1
same,normalized growth,"locus YJL164C, strain tpk1, stronger effect = lower value",0.953
same,normalized growth,"locus YJL166W, strain qcr8, stronger effect = lower value",0.943
same,normalized growth,"locus YJL168C, strain set2, stronger effect = lower value",0.977
same,normalized growth,"locus YJL187C, strain SWE1 (second series), stronger effect = lower value",0.989
same,normalized growth,"locus YJL187C, strain SWE1, stronger effect = lower value",1.01
same,normalized growth,"locus YJR043C, strain POL32, stronger effect = lower value",0.997
same,normalized growth,"locus YJR066W, strain TOR1, stronger effect = lower value",0.961

# From PubChem BioAssay AID1159580 (chemical genetic matrix, 2015)
